Records with an inconclusive call do not appear. The source made the active and inactive calls. Unless noted, the call rests on the fitted dose curve.
Columns and labels:
[1] = qHTS assay to identify small molecule antagonists of the estrogen related receptor signaling pathway with the pleiotropic PPARgamma coactivator (PGC) from Tox21 10K library - cell viability counter screen (AID 1224840; active means well fitted cell-killing curve with a large enough effect in the repeat runs, not every such curve was filed as active; further: nearly all actives have a fitted effect of over 40% in size)
Method in brief: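 Readout: fluorescence intensity from CellTiter-Fluor after 30 min at 37 C/5% CO2. Preceded by 17.5 h treatment of PGC/ERR cells with DMSO-dissolved compounds, added 6 h post-seeding.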

[2] = qHTS assay to identify small molecule antagonists of the estrogen related receptor signaling pathway with the pleiotropic PPARgamma coactivator (PGC) from Tox21 10K library (AID 1224841; call rule not given here; further: series mostly up to about 92 µM; actives are mostly falling curves and most rising ones were filed inactive; nearly all actives have a fitted effect of over 50% in size)
Method in brief: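 One-Glo luminescence, measured after half an hour at room temperature, quantified reporter output of PGC/ERR cells. These had been plated at 2,000 per well, incubated 6 h, dosed with compounds in DMSO, then kept 18 h at 37 C.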

[3] = qHTS assay to identify small molecule agonists of the estrogen related receptor signaling pathway with the pleiotropic PPARgamma coactivator (PGC) from Tox21 10K library (AID 1224842; active means well fitted curve in the direction sought with a large enough effect in the repeat runs; an effect the other way counts as inactive or inconclusive; further: nearly all actives have a fitted effect of over 15% in size)
Method in brief: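 PGC/ERR reporter cells (NTP line) were seeded 2,000 per well, rested 6 h at 37 C/5% CO2, then pin-dosed with compounds in DMSO for 18 h at 37 C; luciferase read by One-Glo luminescence after 30 min at room temperature.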

[4] = qHTS assay to identify small molecule agonists of the hypoxia (HIF-1) signaling pathway - cell viability counter screen (AID 1224844); further: nearly all actives have a fitted effect of over 50% in size
Method in brief: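 In this counter screen, HRE-bla ME-180 cell viability after 17 hrs of compound exposure at 37C was read by CellTiter-Glo luminescence, multiplexed with the beta-lactamase reporter measurement.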

[5] = qHTS assay to identify small molecule agonists of H2AX (AID 1224845; active means well fitted activation curve with a large enough effect in the signal ratio in the repeat runs, not every such curve was filed as active; the % refers to the signal ratio)
Method in brief: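 Wild-type CHO-K1 cells plated overnight, then exposed 3 hr at 37C to compounds at 15 concentrations (0.76% DMSO). Lysed, then HTRF anti-pH2AX(S139)-cryptate/anti-H2AX-d2 detection after 24 hr at room temperature; emissions 665 and 620 nm.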

[6] = qHTS assay to identify small molecule agonists of the hypoxia (HIF-1) signaling pathway (AID 1224846; active means well fitted activation curve with a large enough effect in the signal ratio in the repeat runs, not every such curve was filed as active; the % refers to the signal ratio)
Method in brief: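 ME-180 HRE-bla reporter cells; compounds in DMSO, 17 h at 37C; read-out beta-lactamase via CCF4-AM FRET.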

[7] = qHTS assay to identify small molecule antagonists of the estrogen related receptor (ERR) signaling pathway from Tox21 library (AID 1224848; active means well fitted curve in the direction sought with a large enough effect in the repeat runs; an effect the other way counts as inactive or inconclusive; further: nearly all actives have a fitted effect of over 50% in size; further: potency means the concentration at half of the fitted maximal effect)
Method in brief: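 Tox21 10K compounds in DMSO tested for ERR pathway antagonism in NTP's ERR cell line; 18 h, 37 C exposure; ONE-Glo luminescence.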

[8] = qHTS assay to identify small molecule agonists of H2AX - cell viability counter screen (AID 1224847); further: top concentration of the series differs between compounds; nearly all actives have a fitted effect of over 30% in size
Method in brief: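 Cells plated first: CHO-K1, 1000 per well in 10% FBS medium, incubated overnight at 37C. Then 15-point compound titration added (final DMSO 0.76%) for 3 hr. Finally CellTiter-Glo added and luminescence read.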

[9] = biological target: Thyrotropin receptor (Homo sapiens) (UniProt P16473); experiment: qHTS assay to identify small molecule agonists of the thyroid stimulating hormone receptor (TSHR) signaling pathway (AID 1224843); further: nearly all actives have a fitted effect of over 45% in size
Chain of Thyrotropin receptor (Homo sapiens) (P16473 whole entry, looked up): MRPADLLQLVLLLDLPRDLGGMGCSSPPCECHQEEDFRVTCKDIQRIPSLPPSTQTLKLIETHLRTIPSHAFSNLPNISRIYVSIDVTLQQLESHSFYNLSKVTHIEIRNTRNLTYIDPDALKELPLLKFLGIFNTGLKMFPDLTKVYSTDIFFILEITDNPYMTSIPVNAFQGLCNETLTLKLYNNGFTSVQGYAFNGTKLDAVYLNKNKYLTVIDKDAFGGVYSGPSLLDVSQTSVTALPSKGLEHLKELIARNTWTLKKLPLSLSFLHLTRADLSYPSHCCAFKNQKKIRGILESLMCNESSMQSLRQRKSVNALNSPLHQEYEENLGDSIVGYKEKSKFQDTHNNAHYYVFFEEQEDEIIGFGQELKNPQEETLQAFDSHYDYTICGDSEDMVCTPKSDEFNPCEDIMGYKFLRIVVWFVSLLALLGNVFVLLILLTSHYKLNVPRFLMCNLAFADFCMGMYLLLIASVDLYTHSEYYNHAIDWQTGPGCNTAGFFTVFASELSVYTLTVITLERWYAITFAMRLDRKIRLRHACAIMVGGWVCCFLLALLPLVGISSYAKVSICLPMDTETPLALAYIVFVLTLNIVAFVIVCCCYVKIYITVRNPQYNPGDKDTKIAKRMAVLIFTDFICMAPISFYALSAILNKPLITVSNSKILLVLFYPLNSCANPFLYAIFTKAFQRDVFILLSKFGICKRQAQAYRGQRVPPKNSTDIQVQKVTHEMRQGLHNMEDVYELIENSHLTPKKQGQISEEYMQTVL
Method in brief: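 Using 15 concentrations per compound in triplicate, cAMP production was monitored in TSHR-HEK293 cells after 30 min compound incubation at RT; HTRF reagents followed, with fluorescence intensity recorded after 1 h.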
On the % scale 0 is the no-effect control and ±100 the full control effect.

CC(C)COC(=O)/C=C/c1ccccc1
inactive: outcome [1] | Potency [2] | outcome [3] | outcome [4] | outcome [5] | outcome [6] | Potency [7]

CC(C)(C)NCCO
inactive: outcome [1] | Potency [2] | outcome [3] | outcome [5] | outcome [6] | Potency [8]

O=S(=O)(O)c1cc(O)ccc1O
inactive: outcome [1] | outcome [9] | outcome [4]

C=C(C)C(=O)OC1CC(C)CC(C)(C)C1 (stereo not given)
inactive: outcome [1] | outcome [9] | outcome [4] | outcome [5] | outcome [6] | Potency [8]

O=C1CC[C@H](C(=O)N2CCCCC2)N1
inactive: outcome [1] | outcome [9] | outcome [4] | outcome [5] | outcome [6] | Potency [8]

SCCSCCS
inactive: outcome [1] | outcome [9] | outcome [4] | outcome [5] | outcome [6]

CCC(C)(CCC(C)C)C(=O)[O-].CCC(C)(CCC(C)C)C(=O)[O-].[Zn+2] (stereo not given)
inactive: outcome [1] | Potency [2] | outcome [3] | outcome [4] | outcome [5] | Potency [8]

O=C1NC2NC(=O)NC2N1 (stereo not given)
inactive: outcome [1] | outcome [9] | outcome [4] | outcome [5] | outcome [6] | Potency [8]

Cc1c(C(C)C)c(=O)n(-c2ccccc2)n1C
inactive: outcome [1] | outcome [3] | outcome [4] | outcome [6] | Potency [8] | Potency [7]

NC(Cc1c[nH]c2ccccc12)C(=O)O (stereo not given)
inactive: outcome [1] | outcome [9] | outcome [4] | outcome [5] | outcome [6] | Potency [8]

CO/N=C(/C(=O)N[C@@H]1C(=O)N2C(C(=O)O)=C(Cn3nnc(C)n3)CS[C@H]12)c1csc(N)n1
inactive: outcome [1] | outcome [9] | outcome [4] | outcome [5] | outcome [6] | Potency [8]

O=C1OC(=O)c2ccccc21
inactive: outcome [1] | outcome [9] | outcome [4] | outcome [5] | outcome [6] | Potency [8]

CC(=O)OC(C)(C)Cc1ccccc1
inactive: outcome [1] | outcome [9] | outcome [4] | outcome [5] | outcome [6]

OCCCCCCCl
inactive: outcome [1] | outcome [9] | outcome [4] | outcome [5] | outcome [6] | Potency [8]

C1=CCC(c2ccccc2)CC1 (stereo not given)
inactive: outcome [1] | outcome [3] | outcome [9] | outcome [4] | outcome [5] | outcome [6] | Potency [8]

CCCOCCOCCOCCO
inactive: outcome [1] | Potency [2] | outcome [3] | outcome [4] | outcome [5] | Potency [8]

CC(=O)OC(C(=O)c1ccccc1)c1ccccc1 (stereo not given)
inactive: outcome [1] | outcome [9] | outcome [4] | outcome [5] | outcome [6] | Potency [8]

CCCCC/C=C/CC(=O)OC
inactive: outcome [1] | outcome [9] | outcome [4] | outcome [5] | outcome [6] | Potency [8]

Cc1ccccc1N1CCN(CCc2nnc3n2CCCC3)CC1
inactive: outcome [1] | outcome [9] | outcome [4] | outcome [5] | outcome [6] | Potency [8]

CC(C)COC(=O)COc1ccc(Cl)cc1Cl
inactive: outcome [1] | Potency [2] | outcome [3] | outcome [4] | outcome [5] | outcome [6] | Potency [8] | Potency [7]

CN[C@@H]1[C@H](O)[C@H](NC)[C@H]2O[C@@]3(O)C(=O)C[C@@H](C)O[C@H]3O[C@@H]2[C@H]1O
inactive: outcome [1] | outcome [9] | outcome [4] | outcome [5] | outcome [6] | Potency [8]

O=C(O)Cc1cccc(-c2cc(CCCCCCc3ccc(O[C@H]4O[C@H](CO)[C@@H](O)[C@H](O)[C@@H]4O)c(-c4cccc(CC(=O)O)c4)c3)ccc2O[C@H]2O[C@H](CO)[C@@H](O)[C@H](O)[C@@H]2O)c1
inactive: viability change, negative = cytotoxic [1] -0.865% [at 0.349 µM] | activation [9] 2.03% [at 0.349 µM] | activity change, negative = cytotoxicity [4] 6.42% [at 0.29 µM] | activation (H2AX phosphorylation) [5] 0.108% [at 0.582 µM] | activation [6] -0.541% [at 0.291 µM] | activity change, negative = cytotoxicity [8] -1.18% [at 0.582 µM]

CCCCCC(=O)OCC
inactive: outcome [1] | outcome [9] | outcome [4] | outcome [5] | outcome [6] | Potency [8]

CN(C1CCCCC1)S(=O)(=O)c1ccccc1N
inactive: outcome [1] | outcome [3] | outcome [9] | outcome [4] | outcome [5] | outcome [6] | Potency [8] | Potency [7]

C=CCOc1cc(Cl)ccc1C(=O)NCCN(CC)CC
inactive: outcome [1] | outcome [9] | outcome [4] | outcome [5] | outcome [6] | Potency [8]

Cc1nc(C)nc(N2C[C@@H](C)N(c3ccnc([C@@H](C)O)n3)[C@@H](C)C2)n1
active: Potency [7] 13.3 µM
inactive: outcome [1] | outcome [3] | outcome [9] | outcome [4] | outcome [5] | outcome [6] | Potency [8]

CC(=O)Nc1ccc(C)cc1
inactive: outcome [1] | Potency [2] | outcome [3] | outcome [4] | outcome [5] | Potency [8] | Potency [7]

COC(OC)C(C)c1ccccc1 (stereo not given)
inactive: outcome [1] | outcome [9] | outcome [4] | outcome [5] | outcome [6] | Potency [8]

O=P(O)(O)OCC(O)CO (stereo not given)
inactive: outcome [1] | Potency [2] | outcome [3] | outcome [4] | outcome [5] | outcome [6] | Potency [8] | Potency [7]

From PubChem BioAssay (Tox21)
